16 molecules from PubChem BioAssay (EPA / NIEHS) can be followed below.

Assay [1] in a line: ATG_TCF_b_cat_CIS: Attagene CIS-FACTORIAL HepG2 Assay for human T-Cell-Factor with beta-catenin (TCF/b-cat) (AID 2282965). Conditions: HepG2 TCF/beta-catenin cis-reporter transcription, actives raise or lower the signal. In a few lines:
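HepG2 cells transiently transfected with cis-promoter-driven multiplexed reporter units; reporter mRNA measured 24 h after dosing by RT-PCR, FAM labelling, HpaI digestion and capillary electrophoresis. Bidirectional fitting relative to DMSO baseline.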

The nature of assay [2]: ATG_TAL_CIS: Attagene CIS-FACTORIAL HepG2 Assay for human TAL Basal Promoter (AID 2282966).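 Also: background control endpoint measuring basal TAL promoter reporter mRNA not a specific factor.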 The note with it: HepG2 Attagene cis-factorial TAL promoter reporter; actives raise or lower the signal. In a few lines: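 HepG2 cells transiently transfected with multiplexed cis-promoter reporter units, dosed 24 h. Reporter mRNA quantified by RT-PCR, 6-FAM labelling, HpaI digestion and capillary electrophoresis; TAL basal promoter serves as background control, fitted bidirectionally versus DMSO.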

Assay [3] can be described thus: ATG_TGFb_CIS: Attagene CIS-FACTORIAL HepG2 Assay for human Transforming Growth Factor (TGF) (AID 2282967). The note with it: HepG2 Attagene CIS TGFb reporter, mRNA transcription; actives raise or lower the signal. In a few lines:
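After a 24-hour incubation with compound, transfected HepG2 cells were lysed for RNA; reporter cDNA was amplified, fluorescently end-labeled and separated by CE. DMSO served as baseline for bidirectional fits.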

Assay [4] can be described thus: ATG_VDRE_CIS: Attagene CIS-FACTORIAL HepG2 Assay for human Vitamin D Receptor Element (VDRE) (AID 2282968). Conditions: HepG2 VDRE cis-reporter transcription, actives raise or lower the signal. In a few lines:
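Cell-based multiplexed reporter format in human liver HepG2 cells, 24 h post-dose. Fluorescence from capillary electrophoresis of reporter cDNA gives the signal, with DMSO as negative control and baseline.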

For assay [5], the target named is Estrogen receptor (Homo sapiens) (UniProt P03372). Nature of the assay: ATG_ERa_TRANS: Attagene TRANS-FACTORIAL HepG2 Assay for human Estrogen Receptor alpha (ERa) (AID 2282970; active = hit-call score of the fitted dose curve at least 0.9, where 1 is the maximum). Conditions: HepG2 Attagene TRANS ERa GAL4 reporter, mRNA. In a few lines:
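HepG2 cells transiently transfected with multiplexed GAL4-UAS reporter units read out chimeric NR-Gal4 activity. After 24 h compound exposure, reporter mRNA was quantified by RT-PCR, 6-FAM labeling, HpaI digestion and capillary electrophoresis, relative to DMSO.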

For assay [6], the target named is X-box-binding protein 1 (Homo sapiens) (UniProt P17861). Nature of the assay: ATG_Xbp1_CIS: Attagene CIS-FACTORIAL HepG2 Assay for human X-box Binding Protein 1 (XBP1) (AID 2282972). The note with it: HepG2 XBP1 cis-element reporter, Attagene multiplex; actives raise or lower the signal. In a few lines: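 After a 24-hour chemical exposure of HepG2 cells carrying cis-regulated reporters, reporter mRNA levels are assessed. Quantification uses RT-PCR, 6-FAM labelling and capillary electrophoresis. Gain- or loss-of-signal is fitted against DMSO.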
X-box-binding protein 1 (Homo sapiens), sequence (P17861 whole entry, looked up): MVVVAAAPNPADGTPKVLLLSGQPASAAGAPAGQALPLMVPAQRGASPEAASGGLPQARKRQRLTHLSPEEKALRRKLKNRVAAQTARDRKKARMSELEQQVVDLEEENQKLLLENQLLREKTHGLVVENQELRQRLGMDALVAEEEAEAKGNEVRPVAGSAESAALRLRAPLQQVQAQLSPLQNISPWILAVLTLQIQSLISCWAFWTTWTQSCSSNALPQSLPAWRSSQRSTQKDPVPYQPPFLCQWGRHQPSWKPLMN

The target of assay [7] is Nuclear receptor subfamily 1 group I member 3 (Homo sapiens) (UniProt Q14994). Kind of assay: ATG_CAR_TRANS: Attagene TRANS-FACTORIAL HepG2 Assay for human Constitutive Androstane Receptor (CAR) (AID 2282969; active = hit-call score of the fitted dose curve at least 0.9, where 1 is the maximum;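 also: activators raise reporter mRNA above DMSO so AC50 marks induction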). The note with it: HepG2 Attagene TRANS-FACTORIAL CAR reporter. In a few lines: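 HepG2 cells transiently transfected with GAL4-UAS reporter units; TRANS format reads activity of exogenous chimeric NR-Gal4 protein. After 24 h dosing, reporter mRNA quantified by RT-PCR, 6-FAM labelling and capillary electrophoresis; gain of signal fitted against DMSO.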
Nuclear receptor subfamily 1 group I member 3 (Homo sapiens), sequence (Q14994 whole entry, looked up, the tested form may be a part): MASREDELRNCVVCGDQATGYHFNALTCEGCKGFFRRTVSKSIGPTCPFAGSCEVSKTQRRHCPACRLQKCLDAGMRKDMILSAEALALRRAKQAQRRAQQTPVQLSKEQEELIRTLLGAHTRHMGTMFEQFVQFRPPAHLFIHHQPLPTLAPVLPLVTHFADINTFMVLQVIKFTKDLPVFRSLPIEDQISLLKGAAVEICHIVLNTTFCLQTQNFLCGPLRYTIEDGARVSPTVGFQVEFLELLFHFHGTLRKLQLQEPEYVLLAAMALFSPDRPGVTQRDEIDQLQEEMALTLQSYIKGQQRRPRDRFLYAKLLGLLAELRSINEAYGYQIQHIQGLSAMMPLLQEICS

Assay [8] is described as follows: ATG_M_19_TRANS: Attagene TRANS-FACTORIAL HepG2 Assay for M19 Transcription Factor (Internal Marker) (AID 2282974; active = hit-call score of the fitted dose curve at least 0.9, where 1 is the maximum). The note with it: HepG2 Attagene TRANS-FACTORIAL M19 internal marker reporter. In a few lines: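 Background-control readout: after 24 h chemical exposure of transfected HepG2 carrying GAL4-driven reporter units, RNA was reverse-transcribed, amplified, fluorescently labeled and sized by capillary electrophoresis; gain-of-signal fit against DMSO.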

Assay [9] in a line: ATG_GAL4_TRANS: Attagene TRANS-FACTORIAL HepG2 Assay for GAL4 (Internal Marker) (AID 2282976; active = hit-call score of the fitted dose curve at least 0.9, where 1 is the maximum). The note with it: HepG2 Attagene TRANS GAL4 internal marker reporter. In a few lines:
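Background-control readout: GAL4-UAS reporter transcript in transiently transfected HepG2 cells after 24 h compound exposure. Measured by RT-PCR, 6-FAM primer extension, HpaI digest and capillary electrophoresis; gain-of-signal fit versus DMSO.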

The target in assay [10] is Estrogen-related receptor gamma (Homo sapiens) (UniProt P62508). Nature of the assay: ATG_ERRg_TRANS: Attagene TRANS-FACTORIAL HepG2 Assay for human Estrogen-Related Receptor gamma (ERRg) (AID 2282977; active = hit-call score of the fitted dose curve at least 0.9, where 1 is the maximum;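 also: hits increase reporter signal over DMSO so potencies reflect activators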). Conditions: HepG2 Attagene TRANS reporter, ERRg transactivation. In a few lines:
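HepG2 cells transiently transfected with multiplexed GAL4-UAS reporter units and chimeric NR-Gal4 constructs were exposed to test chemicals for 24 h. Reporter mRNA was measured by RT-PCR, 6-FAM primer extension, HpaI digestion and capillary electrophoresis; gain-of-signal versus DMSO.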

The structures appear in SMILES notation. Several values for one entry are separate records, joined by “and”; a condition that tells them apart may be missing. Equal entries are not always repeated. Inconclusive results are not listed. Where a structure was tested more than once in an assay, its records may differ in their call. Activity calls are given as the source filed them. The calls were made as follows, unless noted: active = hit-call score of the fitted dose curve at least 0.9, where 1 is the maximum; inactive = score below 0.9.

Estrogen-related receptor gamma (Homo sapiens), sequence (P62508 whole entry, looked up, the tested form may be a part): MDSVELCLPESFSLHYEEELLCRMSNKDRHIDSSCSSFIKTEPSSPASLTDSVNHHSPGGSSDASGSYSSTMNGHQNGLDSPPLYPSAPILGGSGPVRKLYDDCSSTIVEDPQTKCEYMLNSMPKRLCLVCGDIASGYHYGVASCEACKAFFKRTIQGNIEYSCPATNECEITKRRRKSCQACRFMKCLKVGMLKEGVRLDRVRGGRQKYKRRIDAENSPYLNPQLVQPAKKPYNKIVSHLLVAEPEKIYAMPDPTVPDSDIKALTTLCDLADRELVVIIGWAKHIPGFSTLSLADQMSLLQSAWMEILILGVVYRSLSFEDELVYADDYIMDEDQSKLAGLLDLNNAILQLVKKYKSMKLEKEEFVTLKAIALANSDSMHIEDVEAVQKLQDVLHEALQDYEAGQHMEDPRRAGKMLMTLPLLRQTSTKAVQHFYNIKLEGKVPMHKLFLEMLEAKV
Estrogen receptor (Homo sapiens), sequence (P03372 whole entry, looked up, the tested form may be a part): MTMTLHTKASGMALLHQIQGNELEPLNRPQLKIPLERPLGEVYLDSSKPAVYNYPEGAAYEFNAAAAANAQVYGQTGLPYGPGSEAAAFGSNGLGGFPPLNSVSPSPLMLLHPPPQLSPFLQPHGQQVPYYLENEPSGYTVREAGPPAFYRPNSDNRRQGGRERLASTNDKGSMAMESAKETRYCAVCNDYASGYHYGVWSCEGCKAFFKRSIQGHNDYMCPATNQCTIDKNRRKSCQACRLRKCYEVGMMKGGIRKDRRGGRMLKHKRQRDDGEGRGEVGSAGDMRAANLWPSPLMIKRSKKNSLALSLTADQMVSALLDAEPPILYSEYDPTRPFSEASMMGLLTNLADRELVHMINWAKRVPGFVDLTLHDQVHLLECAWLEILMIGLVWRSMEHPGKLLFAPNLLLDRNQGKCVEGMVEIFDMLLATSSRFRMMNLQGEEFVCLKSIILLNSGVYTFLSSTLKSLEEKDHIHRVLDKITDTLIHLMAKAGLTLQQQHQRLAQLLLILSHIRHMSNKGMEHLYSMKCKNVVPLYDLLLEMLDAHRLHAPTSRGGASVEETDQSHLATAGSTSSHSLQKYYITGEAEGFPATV

For the molecule `CCCCC(CC)COC(=O)CCCCC(=O)OCc1ccccc1` (stereo not drawn), the call in assay [1], in assay [2], in assay [3], in [4], in [5] and in assay [6] was inactive.

Turning to `Cc1ccc(S(=O)(=O)O)c(C)c1`, the result in assay [1], in assay [2], in [3], in assay [4], in assay [7] and in assay [5] was inactive. For the same molecule, the molecule was called inactive in assay [8], in assay [9] and in [10].

For orientation: AC50 means the concentration at which the activity in the assay is half-maximal. Regarding `c1ccc2c(c1)Cc1ccccc1-2`, the outcome in [1], in assay [2], in [3], in assay [4] and in assay [9] was inactive. In [5], the AC50 is 35.4 µM (active).

As to `CN1CCN(c2ccccc2/C=C2\SCCN(c3ccc(Cl)c(Cl)c3)C2=O)CC1`, the molecule was classed as inactive in assay [1], in assay [2], in assay [3], in [4], in assay [7] and in [5]. In addition, the result in assay [9] was inactive.

Take `CCCCCCCCCCCCCCCS(=O)(=O)Oc1ccccc1`: the molecule was classed as inactive in assay [1], in assay [2], in assay [3], in [4], in assay [7] and in [5]. Moreover, in assay [6], the molecule was classed as inactive.

In the case of `CC(C)(C)c1cc(C(C)(C)C)c(O)c(C(C)(C)C)c1`, the AC50 in [1] is 87.1 µM (active); in [6], 20.3 µM (active). For the same molecule, the outcome in assay [1], in [3], in assay [7], in assay [5], in [6] and in assay [9] was inactive.

As to `CCCCCCCC(=O)O`, the molecule was called inactive in assay [1], in assay [2], in assay [3], in assay [4], in assay [7] and in [5]. Also, the result in assay [6], in assay [8] and in assay [9] was inactive.

In the case of `CC[C@H](c1ccc(O)cc1)[C@@H](CC)c1ccc(O)cc1`, the AC50 is 9.79 µM (active) and 15.4 µM (active) and 11.1 µM (active) in [1]; 3.47 µM (active) and 2.97 µM (active) in assay [4]. The result in assay [1], in assay [2], in assay [3], in assay [4], in assay [7] and in assay [9] was inactive.

With `CC(O)C(=O)O` (stereo not drawn), the molecule was classed as inactive in [1], in assay [2], in [3], in assay [4], in [7] and in assay [5]. The result in assay [9] was inactive.

For the molecule `OCCC(F)(F)C(F)(F)C(F)(F)C(F)(F)C(F)(F)C(F)(F)C(F)(F)C(F)(F)F`, the AC50 in assay [1] was 33.4 µM (active); in [4], 25.8 µM (active) and 150 µM (active); in [5], 7.75 µM (active). Further, the outcome in [1], in assay [2], in assay [3], in assay [7], in assay [5] and in assay [10] was inactive.

With `CCCCOCCO`, the call in assay [1], in assay [2], in assay [3], in [4], in assay [7] and in [5] was inactive.

As for `OC1CCCCC1`, the molecule was classed as inactive in assay [1], in assay [2], in assay [3], in assay [4], in [5] and in [9].

On to `CCCOc1sc(C(=O)N2CCC(c3cc(CN)ccc3F)CC2)c(C)c1Br`, for which the call in assay [1], in [2], in [3], in assay [4], in [5] and in [6] was inactive.

With `C[C@@H]1C[C@H]2[C@@H]3CCC4=CC(=O)C=C[C@]4(C)[C@@]3(F)[C@@H](O)C[C@]2(C)[C@@]1(O)C(=O)COP(=O)(O)O`, the call in assay [1], in [2], in [3], in assay [4], in assay [5] and in assay [6] was inactive. For the same molecule, the molecule was called inactive in [9]. Moreover, the AC50 in [3] was 0.473 µM (active).

Turning to `OCCC(F)(F)C(F)(F)C(F)(F)C(F)(F)C(F)(F)C(F)(F)F`, the molecule was classed as inactive in assay [1], in [2], in assay [3], in assay [7], in [5] and in [9]. In addition, in assay [3], the AC50 is 157 µM (active).

Regarding `CCC(=C(c1ccc(O)cc1)c1ccc(OCCN(C)C)cc1)c1ccccc1`, the AC50 in assay [1] is 3.39 µM (active); in assay [4], 3.53 µM (active) and 7.1 µM (active) and 2.37 µM (active). Moreover, the call in assay [1], in [3], in assay [4], in assay [7], in assay [8] and in assay [9] was inactive. Also, the molecule was classed as inactive in [10].
